High-throughput results as filed in PubChem BioAssay.
PrP 5UTR inh: inhibition of PrP 5' UTR reporter expression. cell-based PrP 5' UTR mRNA reporter, plate reader. inhibition, % (concentration not given with the values). actives 0.35% (n = 340,000). AID 488862; in the data active = inhibition above about 52%; also: 0 = median of the neutral control wells
Sa RN4220 lethal: S. aureus RN4220 growth inhibition; OD600, 16 h; inhibition, % (concentration not given with the values); actives 0.33% (n = 330,000); AID 1259311; in the data active = inhibition above about 85%;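 also: plate controls were untreated cells for no effect and reference antibiotic for full effect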
PfHsp40 yeast: compounds rescuing yeast from Plasmodium falciparum HSP40 toxicity | S. cerevisiae expressing PfHsp40, growth rescue, ATP luminescence | growth rescue, % at 12.5 µM | actives 0.68% (n = 340,000) | AID 504582; in the data active = growth rescue above about 28%, passing the limit was not always enough;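 also: yeast W303a lacking pdr1 and pdr3 grown in galactose medium; growth measured after three days at 30 °C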
CCHFV vOTU inh: blocks the CCHF virus ovarian tumor domain protease; CCHFV vOTU protease, Pep-AMC fluorescence; inhibition, % at 11.5 µM; actives 0.55% (n = 370,000); AID 651958; in the data active = inhibition above about 30%; also: 0% = vehicle wells with enzyme and 100% = no enzyme wells
PrPC TRFRET: inhibitors of human cell surface prion protein PrPC | AID 720596 | actives 0.43% (n = 370,000) | TR-FRET read-out | P04156 | inhibition, % at 13.8 µM; in the data active = inhibition above about 24%; also: 0% = median of the test wells and 100% = reference compound wells
Sa ugtP lethal: compounds lethal to S. aureus RN4220 ugtP deletion mutant; growth inhibition, % (no concentration beside the values); AID 1259309; OD600 growth, 16 h; actives 0.54% (n = 330,000); in the data active = growth inhibition above about 68%;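 also: plate controls were untreated wells for no effect and antibiotic for full effect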
An asterisk follows results filed as active; / = no result given. Compounds with a hit are over-represented: about 2.1% of the library has one in this group of screens.

SMILES	PrP 5UTR inh	Sa RN4220 lethal	PfHsp40 yeast	CCHFV vOTU inh	PrPC TRFRET	Sa ugtP lethal
CCN1/C(=C/c2cc[n+](C)cc2)C=Cc2cc(C)ccc21	1	54	0	4	-18	100*
O=C(Cn1cncn1)NN=Cc1cccnc1	/	2	/	/	/	3
CC1=CC2=NC(=O)/C(=C\c3cccn3CCOc3cccc(C)c3)C(=N)N2O1	-17	2	44*	0	2	7
CCCSc1cc(N2CCN(C)CC2)nc(-c2ccc(OC)cc2)n1	-22	-8	-1	3	-7	100*
COc1cccc(-c2sc3ccc(OC)cc3c2-c2ccc(OC)cc2F)c1	-39	-1	1	1	2	90*
C/C=C/c1ccc(OCCOc2cc(C=O)ccc2OC)c(OC)c1	-45	2	39*	-1	1	38
CCC(C)C1CNCCN1CC1(c2ccccc2)CC1 (stereo unspecified)	/	2	/	/	/	-6
COC(=O)C1=C(C)N(Cc2ccccc2)C(=NCCc2c[nH]c3ccccc23)NC1c1cccc(C(F)(F)F)c1 (stereo unspecified)	/	41	/	/	/	49
O=C(N/N=C/c1ccc[nH]1)c1ccccc1O	-21	/	76*	6	-11	/
Cc1cccc(Oc2nc(-c3ccccn3)nc3ccccc23)c1	-71	9	195*	8	2	-4
COc1ccc(OC)c(-c2c3cc(O)c(=O)cc-3oc3cc(O)c(O)cc23)c1	-15	/	287*	/	/	/
O=C(CC(c1ccccc1)c1ccccc1O)NCc1ccccc1 (stereo unspecified)	-31	0	-1	6	-3	5
CC(=O)c1sc(NC(=O)c2ccc(C(C)(C)C)cc2)nc1C	-111	4	0	-4	7	4
Cc1ccc2cc(CN(Cc3ccco3)C(=O)c3cccs3)c(=O)[nH]c2c1	-25	0	42*	3	4	-2
O=C(O)c1cc(-c2ccc3c(c2)OCCO3)n[nH]1	-17	5	0	-5	7	7
CC1CN(C(C)CO)C(=O)c2cccc(NC(=O)c3ccncc3)c2OC1CN(C)C(=O)Nc1ccccc1 (stereo unspecified)	/	-5	/	/	/	-14
CC(=O)N1CCc2c(sc(NC(=O)c3ccc([N+](=O)[O-])o3)c2C(N)=O)C1	/	/	/	47*	-41	/
Cn1c(=O)c(C(=O)NNC(=O)c2cccc(Cl)c2)c(O)c2ccccc21	-14	100*	19	-16	5	100*
CCOc1ccc(-n2c(O)c(C=Nc3ccc(N(CC)CC)cc3)c(=O)[nH]c2=O)cc1	-11	3	0	-9	-3	-17
CC(C)(C)NN=C1CC(c2ccccc2)Oc2ccccc21 (stereo unspecified)	/	-8	/	/	/	94*
CCOC(=O)c1c(NC(=O)CSc2nnc(-c3ccco3)o2)sc(C)c1C	-16	4	1	-1	-1	-4
CCOc1ccc(C(CC(=O)O)NC(=O)c2sc3ccccc3c2Cl)cc1 (stereo unspecified)	-25	3	1	6	23	-9
Cc1ccc(Nc2cc(C)nn2-c2nc(C)cc(=O)[nH]2)cc1	29	98*	13	/	/	99*
Cc1nn(C)c(C)c1/C=C(/C(=O)C(C)(C)C)n1cncn1	9	2	0	-9	14	-6
CC(=NOCC(=O)NN=Cc1ccccc1)c1cccs1	/	-3	/	/	/	0
SMILES	PrP 5UTR inh	Sa RN4220 lethal	PfHsp40 yeast	CCHFV vOTU inh	PrPC TRFRET	Sa ugtP lethal
Cc1onc(-c2ccccc2)c1C(=O)NC(=S)NNC(=O)c1ccncc1	-5	27	2	-5	-11	3
FC(F)(F)c1cnc(N2CCN(C(=S)NCc3ccccc3)CC2)c(Cl)c1	-24	-8	77*	3	2	46
C[C@H](NS(=O)(=O)c1c(Cl)cccc1Cl)C(=O)NNC(=O)COc1ccccc1F	1	3	50*	3	3	0
CCC(C)C(C(=O)N1CCN(C(=O)OC(C)(C)C)CC1)n1cc(CCCCNC(=O)OC(C)(C)C)nn1 (stereo unspecified)	/	4	/	/	/	-2
CNC(=S)N/N=C(\C)c1ccc(N2CCOCC2)cc1	-32	/	203*	3	-3	/
FC(F)(F)c1cccc(N2CCN(C(=S)NC3CCCCC3)CC2)c1	-17	-2	37*	-10	7	-27
